Assay results from PubChem BioAssay (NCI).
The panel holds about 83,000 compounds, 20% with a hit somewhere; the sample as a whole holds those more often.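 96-well plates, one dose, 48 hours. Percent growth reported; active if below 10.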 The source made the active and inactive calls.

tested on: A549/ATCC NSCLC; assay: NCI-60 one-dose screen, 48 h (100 = growth as untreated, 0 = no growth, -100 = all killed); details: 10 µM unless noted
Description: Growth inhibition of the A549/ATCC human Non-Small Cell Lung tumor cell line is measured as a screen for anti-cancer activity. Cells are grown in 96 well plates and exposed to the test compound for 48 hours. Compounds are tested at a single concentration, which is 10^-5 M for most compounds. The reported endpoint is percent growth (GI% or GIPRCNT), where numbers from 0 - 100% represent growth inhibition, and numbers from -100% - 0 represent cell death. For example, a value of 40 represents 60% growth inhibition. A value of 0 means no net growth occurred over the course of the experiment. A value of -40 indicates 40% of cells at the beginning of the experiment died by the end of the experiment. A value of -100 means all cells are dead at the end of the experiment.
NCI-60 Human Tumor Cell Lines Screen was performed using the standard one-dose NCI protocol, which is described in more detail at https://dtp.cancer.gov/discovery_development/nci-60/default.htm.
Compounds with GIPRCNT values below 10 were considered active. Activity score was based on GIPRCNT using the following formula: […]
Score is 0 for GIPRCNT values of 100 or above, 50 for GIPRCNT values of 0, and 100 for GIPRCNT values of -100.

SMILES	growth
CC(=O)Nc1ccc(S(=O)(=O)N2C(=O)CCC2C(=O)Nc2ccccc2)cc1 (stereo not given)	21.3% (inactive)
C=C1C(=O)O[C@H]2[C@H]1CC/C(COC(=O)NCc1cc(OC)cc(OC)c1)=C\CC[C@@]1(C)O[C@@H]21	51.2% (inactive)
O=C(CNC1CCCCC1)Nc1ccc(-c2nc3ccccc3s2)cc1	88% (inactive)
Cc1cccc(NC(=O)c2sc3nc4c(cc3c2N)CCC4)c1C	18.6% (inactive)
COc1ccccc1CNCCCN1C(=O)c2ccc3c4c(ccc(c24)C1=O)C(=O)N(CCCNCCCCNCCCCN)C3=O	-3.81% (active)
O=S(=O)(c1ccccc1)n1ccc(-c2ccc3c(c2)CCO3)n1	78.8% (inactive)
O=C1NCC(c2cc3ccccc3[nH]c2=O)Nc2ccccc21 (stereo not given)	92.4% (inactive)
O=C(COc1ccccc1)N1N=C(c2ccc(Cl)cc2)CC1c1c[nH]c2ccccc12 (stereo not given)	58.4% (inactive)
O=C(CCl)NCCNc1nccc(Nc2ccc(S(=O)(=O)Nc3ccccn3)cc2)n1	56.8% (inactive)
Cc1sc2nc(CSc3nnc(-c4ccco4)o3)[nH]c(=O)c2c1C	101% (inactive)
COc1cc(OC)c(C(=O)/C=C/c2ccc(C(F)(F)F)cc2)c(OC)c1	53.5% (inactive)
COc1ccc(/C=C/C(=O)c2cccc(B(O)O)c2)cc1O	41.7% (inactive)
CCCn1c(=S)sc2c(Cl)nc(C)nc21	117% (inactive)
Cc1ccc(S(=O)(=O)OCC(=O)Nc2ccc(C(=O)O)c(O)c2)cc1	101% (inactive)
Cc1ccc(-c2csc3nc(C)c(CCCl)c(=O)n23)cc1	98% (inactive)
CCSc1nnc(NC(=O)COc2ccc(Cl)cc2C)s1	104% (inactive)
CCC(c1ccc(OC)cc1)C(CC)c1ccc(OCC[N+](C)(C)C)cc1 (stereo not given)	74.3% (inactive)
C=CCOc1cccc(/C=C/C(=O)c2sc(Nc3cccnc3)nc2C)c1	70.9% (inactive)
CCn1cc(C(=O)O)c(=O)c2cc(F)c(N3CCN(S(=O)(=O)c4ccc(Cl)cc4Cl)CC3)cc21	2.05% (active)
CC(C)[C@H](CO)Nc1nc(Nc2ccc(C(=O)NCCNS(=O)(=O)c3cccc4c(N(C)C)cccc34)c(Cl)c2)c2ncn(C(C)C)c2n1	0.602% (active)

SMILES	growth
CC(C)C[C@H](NC(=O)Cn1ccc(NCc2ccccc2)cc1=O)B(O)O	40.4% (inactive)
COc1cc(-c2n[nH]nc2-c2ccc3c(c2)OCCO3)cc(OC)c1OC	16.5% (inactive)
O=C(O)c1ccc(-n2c(=O)c3ccccc3c3ccccc3c2=O)cc1	106% (inactive)
CCCCn1c(=O)c(C2CNC(=O)c3ccccc3N2)cc2ccccc21 (stereo not given)	97.1% (inactive)
COc1ccc(-c2nc(-c3nc4ccc(F)cc4[nH]3)cc3c2[nH]c2ccccc23)cc1	14.3% (inactive)
CCC(C)NCC(=O)O (stereo not given)	105% (inactive)
NCCSC(c1ccccc1)(c1ccccc1)c1ccccc1	19.9% (inactive)
CC/C=C\C/C=C\C[C@H]1C/C=C2/C(=O)C=C[C@H]2C/C=C\CCC(=O)O1	25.2% (inactive)
CN(C)c1ccc(C2CC(c3ccccc3)=NN2/C=C2\SC(=O)NC2=O)cc1 (stereo not given)	70.1% (inactive)
CCCCCCCCCCn1cc[n+](C)c1	32.6% (inactive)
Cc1cc(Nc2nc(-c3ccc(F)cc3)nc3ccccc23)n[nH]1	13.8% (inactive)
COC(=O)CCCCCN=Cc1c(O)c(O)c(C(C)C)c2cc(C)c(-c3c(C)cc4c(C(C)C)c(O)c(O)c(C=NCCCCCC(=O)OC)c4c3O)c(O)c12	20.8% (inactive)
COc1ccc(C(=O)N2CCN(C(=O)c3cc(OC)c(OC)c(OC)c3)CC2)cc1OCCCCOc1cc2c(cc1OC)C(=O)N1CCC[C@H]1C=N2	76.8% (inactive)
O=c1[nH]c2ccccc2cc1-c1nnc(Cc2ccccc2)o1	83.3% (inactive)
CC(=O)Nc1nc(C(=O)N2N=C(C)/C(=C/c3ccccc3)C2=O)cs1	101% (inactive)
CCOC(=O)CC/C(C)=N\Nc1ccc([N+](=O)[O-])cc1	24.4% (inactive)
Cn1c(=O)c2c(nc3n2CCN(CCc2ccc(OCCN4CCOCC4)cc2)C3)n(C)c1=O	99.4% (inactive)
O=c1oc2cc(OS(=O)(=O)c3ccccc3)c(Cl)cc2c2c1CCCCCC2	88.2% (inactive)
CC(=O)n1cc([C@H]2CC[C@H](c3cn(C(C)=O)c4ccccc34)c3c2[nH]c2ccccc32)c2ccccc21	70% (inactive)
O=S(=O)(NCCCNc1nccc(-c2c(-c3ccccc3)nc3sccn23)n1)c1ccc(F)cc1	43.6% (inactive)
